A selection: hits, their analogues and other compounds. The true share with any hit is near 0.68%.
LmPK inhibitor: inhibitors of Leishmania mexicana pyruvate kinase | purified LmPK, Kinase-Glo ATP luminescence, 1 h | Q27686 | 290,000 tested, 0.37% active | Potency, µM (doses to about 57.5 µM), most hits filed as inhibitors
Target sequence (Q27686 whole entry, looked up): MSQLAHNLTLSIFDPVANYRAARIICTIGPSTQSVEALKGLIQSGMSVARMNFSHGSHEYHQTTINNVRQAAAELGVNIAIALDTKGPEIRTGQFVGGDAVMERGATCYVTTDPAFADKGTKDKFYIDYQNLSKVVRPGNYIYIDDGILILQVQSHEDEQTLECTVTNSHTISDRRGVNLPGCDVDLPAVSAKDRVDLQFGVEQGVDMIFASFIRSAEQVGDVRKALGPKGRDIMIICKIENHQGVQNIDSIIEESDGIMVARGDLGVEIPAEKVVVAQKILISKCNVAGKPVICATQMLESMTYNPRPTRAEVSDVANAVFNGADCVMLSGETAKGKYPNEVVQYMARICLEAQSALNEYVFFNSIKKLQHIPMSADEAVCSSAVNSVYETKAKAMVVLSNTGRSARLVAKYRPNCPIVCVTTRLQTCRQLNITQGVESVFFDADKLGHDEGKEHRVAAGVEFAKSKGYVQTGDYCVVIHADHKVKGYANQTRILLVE
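Screened at intermediate enzyme activity to detect both inhibitors and activators: LmPK at 0.1 nM, with a 0.5 nM enzyme column as activation reference. PEP 0.5 mM, ADP 0.1 mM; ATP detected by luminescence after 1 h.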
AMA1-RON2 inh: inhibitors of Plasmodium falciparum AMA1-RON2 interaction; AlphaScreen AMA1-biotinylated RON2 peptide binding; Potency, µM (top dose mostly 58.2 µM), hits mostly inhibitors; 360,000 tested, 0.2% active; AID 720542; further: nearly all actives have a fitted effect of over 45% in size
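AMA1 (3D7) with his tag at 25 nM final met compounds first, then biotinylated RON2 peptide at 25 nM; detection used donor plus acceptor beads, 10 µg/mL apiece, read by AlphaScreen after 30 min at room temperature.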
TbPYK inhibitor: inhibitors of Trypanosoma brucei pyruvate kinase. Q57TT1. AID 624173. TbPYK enzyme, Kinase-Glo Plus ATP luminescence, 45 min. Potency, µM (titrated, usually from 76.8 µM), actives largely listed as inhibitors. 410,000 tested, 0.12% active; further: nearly all actives have a fitted effect of over 50% in size
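Readout: single end-point luminescence (Kinase-Glo Plus, 10 min). Reaction conditions were TbPYK/substrate plus 130 uM ADP, 45 min at RT, pH 7.2 TEA buffer. No-enzyme wells served as controls, and data were normalized before concentration-response fitting.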
RE007 growth inh: less growth of the S. pombe RE007 Vpr strain; S. pombe RE007 Vpr strain, BacTiter-Glo ATP luminescence, 24 h; Potency, µM (top dose mostly 92.2 µM), most hits filed as inhibitors; 360,000 tested, 0.21% active; active means well fitted falling curve with a large enough effect; inconclusive means small, poorly fitted or top-dose-only effect; inactive means no such curve, though single readings can be large or run the other way; further: nearly all actives have a fitted effect of over 50% in size
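Fission yeast RE007 carrying one integrated HIV-1 vpr copy, seeded at OD 0.01 in PMG+AL medium with 23 nL pinned compound. Grown 24 h at 30 degrees; viability read by BacTiter-Glo luminescence after 5 min.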
Numbers stand for hits; – = inactive; ? = inconclusive; · = no result given; [ ] = another dose, or the depositor's remark. Unless noted, the call rests on the fitted dose curve; in most records, active means well fitted curve in the direction sought with a large enough effect; inconclusive means small, poorly fitted or top-dose-only effect, or another doubt; inactive means no such curve, though single readings can be large; an effect the other way counts as inactive or inconclusive.

SMILES	LmPK inhibitor	AMA1-RON2 inh	TbPYK inhibitor	RE007 growth inh
Cc1ccc(S(=O)(=O)C=CS(=O)(=O)c2ccc(C)cc2)cc1	·	?	?	1.41µM
Cc1cc(C(=O)COC(=O)c2ccc[nH]c2=O)c(C)n1C	–	–	–	–
Cc1ccc(/C=N/n2c(-c3ccco3)n[nH]c2=S)cc1	–	–	?	–
CC1Cc2ccccc2N1Cc1cccc([N+](=O)[O-])c1 (stereo not given)	–	10µM	–	–
COc1ccc(CN2CCN(Cc3ccc(C(F)(F)F)cc3)CC2)c(OC)c1	–	25.1µM	–	–
O=[N+]([O-])c1cccc(CN2CCC(Cc3ccccc3)CC2)c1	–	?	–	–
CCOC(=O)CCCCC(=O)c1[nH]c(=O)[nH]c1CSc1nc(-c2ccccc2)c(C#N)c(=O)[nH]1	–	?	–	–
CCOC(=O)N1CCN(CCC(=O)c2ccc(OC)cc2)CC1	–	–	–	28.2µM
CCN1CCN(C(=O)N(CC(=O)Nc2ccc(C(N)=O)cc2)S(=O)(=O)c2ccc(C)cc2)CC1	·	–	–	–
COc1ccccc1/C=N/Nc1nncc2ccccc12	–	–	–	–
CC(=O)C1=C(c2ccc(Br)cc2)C(=O)c2ccccc2C1=O	–	16µM	–	?
O=C(Nc1ccccc1C(=O)NCCCN1CCOCC1)c1ccc(F)cc1F	–	–	–	–
CCOC(=O)c1c(CC(C)C)csc1/N=C/C1C(=O)CC(C)(C)CC1=O	–	–	–	–
COc1ccc(C(=O)N/N=C(\CCC(=O)O)c2ccc(C(C)(C)C)cc2)cc1OC	–	–	–	–
COc1ccc(-c2nc(-c3cccs3)no2)cc1	15.8µM	–	–	–
CCc1ccc(NC(=O)c2noc3c2CCC3)cc1	14.1µM	–	–	?
CC(C)c1ccc(CCNC(=O)c2ccc([N+](=O)[O-])cc2)cc1	–	?	–	–
NNC(=O)Nc1cccc(C(F)(F)F)c1	–	–	–	–
Cc1onc(-c2c(F)cccc2Cl)c1-c1nnc(-c2ccc(C(F)(F)F)cc2)o1	–	–	–	–
CCOC(=O)CCCCC(=O)c1[nH]c(=O)[nH]c1Cn1cnc2ccccc21	–	38µM	–	–
O=C(Nc1cccc(F)c1)NC1(C(=O)NCC2CCCO2)CCCCC1 (stereo not given)	–	–	–	–
CC(Oc1cccc(Cl)c1)C(=O)Nc1nc(-c2ccccn2)cs1 (stereo not given)	·	–	–	45µM
O=C(NCc1ccccc1)c1noc2c1CCCC2	–	–	–	15.8µM
CCC(=O)NC1=C(Cl)C(=O)C(NC(=O)CC)=C(Cl)C1=O	?	–	2.5µM	·
O=c1nc(Nc2ccc([N+](=O)[O-])cc2)[nH]c(=O)[nH]1	–	–	–	–
SMILES	LmPK inhibitor	AMA1-RON2 inh	TbPYK inhibitor	RE007 growth inh
COC(=O)c1ccc2nc(-c3ccc(S(C)(=O)=O)cc3)cn2c1	–	–	–	–
COC(=O)C1=C(C(=O)OC)SC2(S1)C(C(=O)OC)=C(C(=O)OC)SC1=C2c2cc(C)cc(C)c2NC1(C)C	–	?	–	–
Cn1c(=O)[nH]c(=O)c2c1[nH]c(=S)n2CCCc1ccccc1	–	–	?	–
CCOc1ccc(NC(=O)Cn2c(CCC(=O)O)ccc2-c2ccc(C)cc2)cc1	·	·	–	·
O=C(N/N=C/c1ccco1)c1cc(C2CC2)[nH]n1	–	–	–	–
Cc1ccc2c(c1)N(C(=O)c1ccco1)C(C)(C)c1ssc(=S)c1-2	–	12µM	–	–
Cc1ccc(CN2CCN(/N=C/c3ccc(C(=O)O)cc3)CC2)cc1	–	–	–	–
COC(=O)C1=C(C(=O)OC)SC2(S1)C(C(=O)OC)=C(C(=O)OC)Sc1c2ssc1=O	·	28µM	?	?
CCOC(=O)CCCCC(=O)c1[nH]c(=O)[nH]c1CSCCO	–	7.5µM	–	–
CCOC(=O)c1ccc(NC(=O)CC2Sc3ncnn3C2=O)cc1 (stereo not given)	–	–	–	32µM
Cc1nn(CCc2n[nH]c(=S)n2-c2cccc(Cl)c2)c(C)c1[N+](=O)[O-]	8.9µM	–	?	–
COc1ccc(OC)c(C2CC(=O)N3CN(c4ccccc4)CSC3=C2C#N)c1 (stereo not given)	–	–	3.55µM	–
CC(C)CNC(=O)c1noc2c1CCCC2	–	–	–	?
Cc1cc(NC(=O)CSc2nnc(COc3ccccc3)o2)no1	–	11µM	–	–
CCOC(=O)C1=C(N)Oc2ccc3ccccc3c2C1c1cccnc1 (stereo not given)	–	–	–	–
O=C1C=CC(=Nc2ccc(F)cc2)O1	·	–	?	5µM
COc1ccc(C(=O)c2c[nH]c(C(=O)NCC3CCCO3)c2)cc1 (stereo not given)	–	–	–	–
Oc1ccccc1/C=N/N1CCN(c2ccccn2)CC1	–	?	–	–
COc1ccc(N2CSC3=C(C#N)C(c4cccc(OC)c4OC)CC(=O)N3C2)cc1 (stereo not given)	–	–	12.6µM	–
CCOC(=O)N1CCN(CCC(=O)c2ccc(Br)cc2)CC1	–	–	–	35.5µM
Cc1cc(NC(=O)CCCn2nc([N+](=O)[O-])cc2C)no1	–	–	–	–
O=S(=O)(c1ccc(N2CCOCC2)c(Cl)c1)N1CCOCC1	–	–	–	–
O=C(NCC(c1ccco1)N1CCN(c2ccc(F)cc2)CC1)C(=O)NC1CC1 (stereo not given)	·	–	–	–
CCCOc1ccccc1-n1sc2c(c1=S)-c1cc(OC)cc3c1N(C(=O)C3=O)C2(C)C	–	2.8µM	–	–
CCN(CC)c1ccc(/C=N\N2CCN(Cc3ccc(C)cc3)CC2)cc1	–	8.91µM	–	–
SMILES	LmPK inhibitor	AMA1-RON2 inh	TbPYK inhibitor	RE007 growth inh
O=C(CCNC(=O)N1CC(=O)Nc2ccccc21)NCc1ccc(F)cc1	–	–	–	–
O=C(OCC1CCCO1)c1ccc2c(c1)N(Cc1ccc(F)cc1)C(=O)c1ccccc1S2(=O)=O (stereo not given)	·	·	–	·
CC(=O)Nc1ccc(NC(=O)CSc2nnc(-c3ccco3)o2)cc1	–	–	–	–
CN(C)CC[C@@H](c1ccc(Br)cc1)c1ccccn1	·	–	–	–
Cc1ccc2c(c1)c1nnc(SCC(=O)N3CCCc4ccccc43)nc1n2CC(=O)O	4.5µM	–	–	–
Cc1ccc2c(c1)c1ccc3c(c1n2C)C(=O)C=CC3=O	?	–	?	–
O=C(NCc1ccccc1Cl)/C(=C\c1cccnc1)NC(=O)c1ccccc1	–	–	–	–
CCCc1ccc(-c2ccc(F)c(N)c2)nc1	16µM	–	–	–
COc1cc(N2C(=O)C=CC2=O)c(OC)cc1Cl	14µM	–	?	40µM
Oc1ccc(C[C@H]2NCCc3cc(O)c(O)cc32)cc1O	?	2.5µM	–	–
O=C(Nc1cc2c(cc1C(=O)O)OCCCO2)c1ccc(C(F)(F)F)cc1	–	–	–	–
COc1ccc(/C=N/Nc2nncc3ccccc23)cc1	11µM	–	?	–
COc1ccc(C(=O)Oc2cccc3cccnc23)cc1S(=O)(=O)N1CCOCC1	–	–	–	31.6µM
NC(=O)/C=C\C(=O)Nc1cccc(C(F)(F)F)c1	–	–	–	18µM
CC12CCC(C(N)=O)(C1Br)C2(C)C (stereo not given)	–	–[2.32 µM]	–	–
C[n+]1c2ccccc2nc2ccc(NCCO)cc21	–	20µM	?	3.5µM
